The panel holds about 79,000 compounds, 15% with a hit somewhere; the sample as a whole holds those more often. A number with no mark means an inactive call. Activity calls are given as the source filed them. Cut-off read from the data, not from the text of the source: active = growth inhibition above about 70%; inactive = the rest.

These results are taken from PubChem BioAssay (NCI).

The nature of this test: NCI Yeast Anticancer Drug Screen. Data for the bub3 strain (AID 167). To be noted: S. cerevisiae bub3 mutant strain, stronger effect = higher value. As for the experimental part:
Growth inhibition of yeast strains with defined genetic alterations is measured as a screen for potential anti-cancer activity. Selected strains with alterations in DNA damage repair or cell cycle control were exposed to compounds and growth inhibition was measured relative to vehicle treated controls. The strain used in this assay is bub3

[1] abbreviates: at 5.0 µM (retest, dose inferred, filed as 0.5).
The mark [2] stands for this setting: at 50.0 µM (retest, dose inferred, filed as 5.0).

Consider `O=[N+]([O-])c1ccc(NC(=S)N/N=C(\c2ccccc2)c2ccccn2)cc1`, for which the growth inhibition under setting [1] was -5%, the growth inhibition under setting [2] was 82% (active) and the growth inhibition (at 50.0 µM) was 80.8% (active).

Take `CN(C)CC1CCc2c(ccc3ccccc23)C1=O` (configuration not stated): the growth inhibition under setting [1] was 19%, the growth inhibition under setting [2] was 82% (active) and the growth inhibition (at 50.0 µM) is 58.8%.

For the compound `CC(=O)OC1CCCCCCCCCCC12OCCO2` (configuration not stated), the growth inhibition by setting is: under setting [1], 1%; under setting [2], 96% (active); (at 50.0 µM) 83% (active).

On to `COc1cc(C2c3cc4c(cc3[C@@H](OCCN)[C@H]3COC(=O)C23)OCO4)cc(OC)c1O` (some centres not stated), for which the growth inhibition under setting [1] is 24%, the growth inhibition under setting [2] is 44% and the growth inhibition (at 50.0 µM) was 49.5%.

As to `NC1C(=O)C2CCCCC2C(=O)C1C(=O)c1ccccc1` (configuration not stated), the growth inhibition was 5% under setting [1], 49% under setting [2] and 73.9% (active) (at 50.0 µM).

Consider `COc1ccc(C2=NN(c3ccccc3)C[N+](c3ccc(OC)cc3)=N2)cc1`, for which the growth inhibition under setting [1] is -10%, the growth inhibition under setting [2] is 99% (active) and the growth inhibition (at 50.0 µM) was 97.7% (active).

As for `O=C(O)/C(=C/c1ccccc1)c1ccc2ccccc2c1Br`, the growth inhibition was -10% under setting [1], 99% (active) under setting [2] and 99.7% (active) (at 50.0 µM).

Regarding `COc1ccc2c(c1)CCCN2S(=O)(=O)c1ccc(N)cc1`, the growth inhibition under setting [1] is 3%, the growth inhibition under setting [2] was 49% and the growth inhibition (at 50.0 µM) is 32.2%.

Turning to `CC(CC(C)[C@H]1CCC2[C@H]3C(CC(=O)[C@@]21C)[C@@]1(C)CCC(O)C[C@H]1C[C@@H]3O)C(=O)O` (some centres not stated), the growth inhibition runs as follows: under setting [1], -4%; under setting [2], 98% (active); (at 50.0 µM) 99% (active).

For `C[n+]1cc2c3ccccc3ccc2c2ccccc21`, the growth inhibition was 7% under setting [1], 57% under setting [2] and 47% (at 50.0 µM).

Regarding `O=C(O)C(S(=O)(=O)O)S(=O)(=O)O`, the growth inhibition reads like this: under setting [1], 99% (active); under setting [2], 99% (active); (at 50.0 µM) 98.4% (active).

`NC(N)=Nc1ccc(C(=O)Oc2c(Cl)cc([N+](=O)[O-])cc2Cl)cc1`: the growth inhibition is, setting by setting: under setting [1], -6%; under setting [2], 40%; (at 50.0 µM) 25.9%.

Consider `CCc1cccc(CC)c1NC(=S)N/C=C(\C#N)C(=O)c1ccc2ccccc2c1`, for which the growth inhibition was 3% under setting [1], 7% under setting [2] and 59.1% (at 50.0 µM).

In the case of `CC(C)SC(=S)S(=O)(=O)c1ccc(Cl)cc1`, the growth inhibition is 11% under setting [1], 83% (active) under setting [2] and 99.7% (active) (at 50.0 µM).
